From PubChem
Compounds with a hit are over-represented: about 1.4% of the library has one in this group of screens.
12-LOX inh = blocks human arachidonate 12S-lipoxygenase | P18054 | purified 12hLO, xylenol orange hydroperoxide absorbance | Potency, µM (top dose mostly 108 µM), hits mostly inhibitors | 580,000 compounds, 1.1% hits
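Purified human 12hLO (150 nM final) in 25 mM Hepes, 0.01% Triton X-100, pH 7.0 was preincubated 15 min at room temperature with compound. Then 40 uM arachidonic acid was added, 30 min. Hydroperoxide was read by Fe-XO absorbance ratio 573/405 nm.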
PINK1 expr mod = modulators of PINK1 expression; PINK1 immunofluorescence, high-content cytometry, 24 h; Potency, µM (highest dose often 76.6 µM), most hits filed as activators; 410,000 compounds, 0.2% hits; active means well fitted activation curve with a large enough effect; inconclusive means small, poorly fitted or top-dose-only effect; cell line not stated here; further: nearly all actives have a fitted effect of over 65% in size
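PINK1 protein, normally rapidly degraded, was detected by immunofluorescence after 24 hour compound treatment of a stable cell line. Titration data (5 concentrations) came from laser-scanning cytometry, with CCCP-treated wells as controls.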
CCT chaperon mod = modulators of cytosolic chaperonin (CCT/TRiC) activity; activity change, % (concentration not given with the values), hits read low; purified chaperonin ATPase assay, HTRF ADP detection, 30 min; AID 651819; 360,000 compounds, 0.3% hits; in the data active means activity change below about -30%
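First, chaperonin was dispensed at 40 nM or 20 nM final depending on batch activity. Next, compounds were pinned at 76 uM and ATP added at 10 uM. After 30 min at 37 °C, ADP detection reagents ran 30 min at ambient temperature.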
p53 reactivation = mutant p53 re-activation in reporter cells; 320,000 compounds, 0.063% hits; AID 504706; Potency, µM (top dose mostly 92.2 µM), usual class: activators; H1299 p53-A138V BP100-luciferase reporter, luminescence, 24 h; further: nearly all actives have a fitted effect of over 45% in size
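H1299 (p53-null), stable ts p53-A138V + BP100-Luc; 1000 cells/well, Opti-MEM/10% FBS; cpd 4 pt, 1:5; 24 h, 37 deg C, 5% CO2; detection reagent 10 min RT; luminescence.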
MmCpn inh = inhibitors of Methanococcus maripaludis chaperonin TRiC (MmCpn) | purified Mm-Cpn ATPase, ADP Transcreener TR-FRET | 330,000 compounds, 0.031% hits | Potency, µM (top dose mostly 76.9 µM), most hits filed as inhibitors | AID 504842; further: nearly all actives have a fitted effect of over 80% in size
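Inhibition of chaperonin ATP hydrolysis is measured as reduced ADP production, detected by competitive TR-FRET in which signal falls with ADP. Final enzyme 25 nM and ATP 10 uM, reacted 30 min at 37°C.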
S-ASM inh = inhibitors of human secretory acid sphingomyelinase; placental ASM, HMU-PC fluorogenic substrate, 60 min; Potency, µM (doses to about 57.5 µM), usual class: inhibitors; P17405; 340,000 compounds, 0.006% hits
Target sequence (P17405 47-631 limits assumed): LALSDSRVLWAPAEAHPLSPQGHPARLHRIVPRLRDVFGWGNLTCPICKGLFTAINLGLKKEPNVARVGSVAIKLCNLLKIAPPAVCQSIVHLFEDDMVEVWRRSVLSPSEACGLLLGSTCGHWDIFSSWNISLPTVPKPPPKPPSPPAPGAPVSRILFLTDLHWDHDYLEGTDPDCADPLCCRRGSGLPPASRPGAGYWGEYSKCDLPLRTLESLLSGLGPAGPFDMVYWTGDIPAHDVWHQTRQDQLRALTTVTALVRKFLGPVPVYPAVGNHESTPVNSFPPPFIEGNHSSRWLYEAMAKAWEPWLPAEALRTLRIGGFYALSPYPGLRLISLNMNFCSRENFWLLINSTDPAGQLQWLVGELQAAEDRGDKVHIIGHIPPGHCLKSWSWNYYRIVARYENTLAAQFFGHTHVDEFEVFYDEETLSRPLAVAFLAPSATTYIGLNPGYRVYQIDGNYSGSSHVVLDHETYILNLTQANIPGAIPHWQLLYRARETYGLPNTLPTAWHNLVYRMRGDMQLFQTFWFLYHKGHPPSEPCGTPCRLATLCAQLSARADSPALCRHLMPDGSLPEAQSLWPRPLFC
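Human placenta-derived ASM enzyme was preincubated with compound for 10 minutes at room temperature, then given fluorogenic substrate HMU-PC0 (9 uM final) for 60 minutes at 37 °C; a pH 10 stop preceded fluorescence reading at Ex 386/Em 447 nm.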
Hits are given with their value; . = inactive; ? = inconclusive; / = not tested or not shown; ! = a repeat was not active. Unless noted, the call rests on the fitted dose curve; in most records, active means well fitted curve in the direction sought with a large enough effect; inconclusive means small, poorly fitted or top-dose-only effect, or another doubt; inactive means no such curve, though single readings can be large; an effect the other way counts as inactive or inconclusive.

SMILES	12-LOX inh	PINK1 expr mod	CCT chaperon mod	p53 reactivation	MmCpn inh	S-ASM inh
O=S1OCCSc2sc(=S)sc2SCCO1	28µM	/	/	/	/	/
O=C(COC(=O)CNC(=O)c1ccccc1F)Nc1ncc(Cl)cc1Cl	40µM	.	.	.	.	.
Cc1[nH]c2ccc(C(=O)N3CCC(C(=O)N4CCCC4)CC3)cc2c1C	.	/	/	/	/	/
CCOc1cc2ccccc2cc1C(=O)Nc1nnc(C2CC2)s1	.	/	/	/	/	/
Cc1ccc(-c2cc(-c3n[nH]c(=S)o3)c3ccccc3n2)cc1	2.2µM	.	.	.	.	.
CC(=NNC(=S)SCc1ccccc1)c1ccccn1	?	.	.	/	/	.
Cc1c(C)n(C)c2ccc(C(=O)NCCN3CCOCC3)cc12	.	.	.	.	.	.
O=C(O)c1ccc(N/N=C/c2cccc(C(F)(F)F)c2)cc1	.	.	.	.	.	.
COc1ccc(C(=O)Oc2cccc(OC(=O)c3ccc(OC)cc3)c2)cc1	.	/	/	/	/	/
CCOc1cccc(C(=O)Nc2ccc3oc(=O)ccc3c2)c1	.	/	/	/	/	/
Cc1ccc(NC(=S)NCC2(C)CC(NC(=S)Nc3ccc(C)cc3C)CC(C)(C)C2)c(C)c1 (centres undefined)	7.1µM	/	/	/	/	/
c1ccc2c(N3CCCCC3)nc(N3CCCCC3)nc2c1	.	?	.	.	.	.
COC(=O)CNC(=O)c1cc(-c2ccccc2)nc2ccccc12	.	/	/	/	/	/
COc1ccc(-n2c(-c3ccc(Br)cc3)c[n+]3c2CCc2ccccc2-3)cc1	.	28µM	.	.	.	.
Oc1c(Br)cc(C2N=C(c3ccccc3)NO2)cc1Br (centres undefined)	28µM	.	.	.	.	.
Cc1cc(C)nc(NC(=S)Nc2ccc(F)cc2F)c1	.	.	.	.	.	.
O=C1NN(c2ccc(F)cc2)C(=O)/C1=C\c1cnn(-c2ccccc2)c1	.	/	/	.	.	/
CCOC(=O)c1cc(-c2ccccc2)sc1NC(=O)c1ccc(OC)c(OC)c1	11µM	.	.	.	.	.
COCc1nnc(NC(=O)C2CC(=O)N(c3ccc(F)cc3)C2)s1 (centres undefined)	.	/	/	/	/	/
C=CCN=c1scc(-c2ccco2)n1/N=C/c1ccc(O)c(O)c1O	18µM	.	.	.	.	.
CCN1CCN(c2ccc(S(=O)(=O)N3CCCCC3)cc2NC(=O)Cc2ccccc2)CC1	16µM!	.	.	.	.	.
CN(C)CCN1CCN(C2CN(Cc3cn(Cc4cccc(Cl)c4)nn3)S(=O)(=O)C2)CC1 (centres undefined)	7.9µM	.	.	/	/	/
CCOC(=O)c1c(-c2ccco2)csc1N	.	.	.	.	.	.
Cc1cccc(NC(=O)COc2ccc(/C=C\c3[nH]c(=O)[nH]c(=O)c3[N+](=O)[O-])cc2)c1	40µM	.	.	.	.	.
Cc1cccc(OCC(=O)N2CCC(N3CCOCC3)CC2)c1	1.6µM	.	.	.	.	.
SMILES	12-LOX inh	PINK1 expr mod	CCT chaperon mod	p53 reactivation	MmCpn inh	S-ASM inh
CNc1nccc(N2CCC(CC(=O)NCCC(C)C)CC2)n1	.	/	/	/	/	/
O=S(=O)(N[C@H]1CO[C@H]2[C@@H]1OC[C@@H]2n1cc(-c2ccccn2)nn1)c1cccs1	63µM	/	/	/	/	/
O=C(COC(=O)c1ccc(S(=O)(=O)N2CCCCCC2)cc1)NCc1ccccc1	.	/	/	/	/	/
O=C(CCl)N1c2ccccc2Sc2c1ccc1ccccc21	35µM	.	.	/	/	.
O=C(C1CCCN(Cc2ccc3c(c2)OCO3)C1)N1CCCC1 (centres undefined)	?	.	-34	.	.	.
Cc1cc(C)c2nc(NC(=O)c3ccc(S(=O)(=O)N4CCC(C)CC4)cc3)sc2c1	.	.	/	/	/	/
Cc1ccc(S(=O)(=O)NCc2nnnn2-c2ccc(C)c(C)c2)cc1	.	/	/	/	/	/
N#CC1=C(N)SC(N)=C(C#N)C1c1ccnc2ccccc12	4.47µM	.	.	.	.	.
CC(C)c1ccc(O)c(=O)cc1	22µM	/	/	/	/	/
Cc1ccn2c(NC3CCCCC3)c(-c3cccc(SC4CCCCC4)c3)nc2c1	?	20µM	.	.	.	.
O=C(O)/C=C/c1ccc(Br)s1	.	/	/	/	/	/
CCOc1ccc(/C=C2\SC(=S)N(C(C(=O)O)c3ccccc3)C2=O)cc1OC (centres undefined)	16µM	.	.	.	.	.
Cc1ccc(CNC(=O)c2cc(-c3ccc(C)o3)nc3ccccc23)cc1	3.2µM	/	/	/	/	/
COc1ccc(S(=O)(=O)N2CCN(c3ncccn3)CC2)cc1OC	35.5µM	.	.	.	.	.
COc1ccc(CC(=O)Nc2c(C(=O)N3CCN(c4ncccn4)CC3)oc3ccccc23)cc1OC	.	.	.	.	.	.
O=C(Cc1cccc(F)c1)N1CCC2(CC1)NC(=O)N(Cc1ccccc1Cl)C2=O	.	/	/	/	/	/
CCCC[C@@H]1CNC(=S)N1CCC12CC3CC(CC(C3)C1)C2	35µM	.	.	.	/	.
c1ccc(Oc2ncnc3sc(-c4ccccc4)cc23)cc1	.	/	/	/	/	/
Cc1cccc(-n2c(CCn3nc(C)c([N+](=O)[O-])c3C)n[nH]c2=S)c1	?	11µM	.	.	.	.
O=C(Nc1cccc2ncccc12)c1ccc2c(c1)OCCO2	.	.	.	.	.	.
CCNc1ncc2nc(-c3ccc(Cl)cc3)c(=O)n(-c3ccccc3)c2n1	.	13µM	/	/	/	/
O=C(Nc1ccc(F)cc1)N1CCC(c2nc3c(nnn3Cc3cccc(Cl)c3)c(=O)[nH]2)CC1	.	.	.	.	.	?
O=C(/C=C/c1cccs1)Nc1scc(-c2ccccc2)c1C(=O)O	44.7µM	.	.	.	?	.
Oc1cccc(Nc2nc(-c3ccccc3)nc3ccccc23)c1	40µM!	.	.	.	.	.
Cc1ccc(S(=O)C(c2ccccc2)c2ccccc2)cc1 (centres undefined)	22µM	.	.	/	/	.
SMILES	12-LOX inh	PINK1 expr mod	CCT chaperon mod	p53 reactivation	MmCpn inh	S-ASM inh
Cc1cc(/C=C2\NC(=O)NC2=O)c(C)n1-c1cccnc1	.	.	.	.	.	.
CC(C)(C)NC(=O)CN1CCN(c2cccc(F)c2C#N)CC1	.	/	/	/	/	/
Cc1nn(CCC#N)c2[nH]c(=O)cc(C(F)(F)F)c12	.	.	.	.	.	.
CC(C)(C)NC(=O)C[C@@H]1CCNC[C@@H]1Cc1cc(-c2ccc(C(C)(C)C)cc2)on1	35µM	/	/	/	/	/
COc1cccc(N2CCN(C(=O)CCc3nnc4ccc(N5CCCC5)nn34)CC2)c1	.	.	-42	.	.	.
C(=C\c1nc(N2CCCCCC2)c2ccccc2n1)/c1ccccc1	.	35µM	.	?	.	.
Cc1cccc(OCC2(CNCc3cnn(C)c3)C[C@@H](O)[C@@H](O)C2)n1 (some centres undefined)	28µM	/	/	/	/	/
